According to PubChem BioAssay AID1159580 (chemical genetic matrix, 2015):
The whole screen tested about 5,500 compounds, of which about 2,000 (36%) were called active. Inconclusive results (about 18%) are left out. Cut-off read from the data, not from the text of the source: active = normalized growth mostly below about 0.91 (no sharp cut-off); inconclusive = no clear call, values can overlap the other calls; inactive = mostly above about 0.92. This is one part of the list.

Assay: chemical genetic growth profiling, strain panel (AID 1159580);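 note: tested at 20 µM; growth read once vehicle control cultures reached saturation at 30 °C; 1 = growth at the plate median or of vehicle wells; lower values mean less growth of the strain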
Conditions: S. cerevisiae deletion strains, growth OD

Measured: normalized growth

O=S(=O)(O)c1cc(N=C=S)ccc1/C=C/c1ccc(N=C=S)cc1S(=O)(=O)O
inactive: locus YAL021C, strain ccr4, hits give low values 1.03 | locus YAL026C, strain drs2, hits give low values 1.01 | locus YAL030W, strain snc1, hits give low values 1.02 | locus YBL061C, strain skt5, hits give low values 1.03 | locus YBR009C, strain hhf1, hits give low values 1.05 | locus YBR023C, strain chs3, hits give low values 1.02 | locus YBR171W, strain sec66, hits give low values 1.04 | locus YBR231C, strain swc5, hits give low values 1.03 | locus YBR279W, strain paf1, hits give low values 1.01 | locus YCL011C, strain gbp2, hits give low values 1.02 | locus YCL016C, strain dcc1, hits give low values 1.03 | locus YCL061C, strain MRC1, hits give low values 1.02 | locus YCL069W, strain vba3, hits give low values 1.02 | locus YCR088W, strain abp1, hits give low values 1.02 | locus YDL005C, strain med2, hits give low values 1.03 | locus YDL040C, strain nat1, hits give low values 1.02 | locus YDR001C, strain nth1, hits give low values 1.02 | locus YDR069C, strain doa4, hits give low values 1.05 | locus YDR137W, strain rgp1, hits give low values 1.01 | locus YDR159W, strain sac3, hits give low values 1.06 | locus YDR195W, strain ref2 1.03 | locus YDR297W, strain sur2, hits give low values 1.03 | locus YDR334W, strain swr1, hits give low values 1.02 | locus YDR335W, strain msn5, hits give low values 1.03 | locus YDR392W, strain spt3, hits give low values 0.919 | locus YEL003W, strain gim4, hits give low values 1.02 | locus YEL037C, strain rad23, hits give low values 1.02 | locus YEL061C, strain CIN8 (second series), hits give low values 1.02 | locus YER015W, strain faa2, hits give low values 1.03 | locus YER016W, strain bim1, hits give low values 1.03 | locus YER111C, strain swi4, hits give low values 1.03 | locus YER155C, strain BEM2 (second series), hits give low values 1.04 | locus YFR010W, strain ubp6, hits give low values 1.03 | locus YGL167C, strain pmr1, hits give low values 1.03 | locus YGL173C, strain kem1, hits give low values 1.04 | locus YGL227W, strain vid30, hits give low values 1.03 | locus YGL240W, strain doc1, hits give low values 1.03 | locus YGL253W, strain hxk2, hits give low values 1.03 | locus YHR013C, strain ard1, hits give low values 1.04 | locus YHR027C, strain rpn1, hits give low values 1.02 | locus YHR030C, strain SLT2, hits give low values 0.996 | locus YHR079C, strain IRE1, hits give low values 1.04 | locus YHR142W, strain chs7, hits give low values 1.04 | locus YJL092W, strain hpr5, hits give low values 1.01 | locus YJL095W, strain BCK1 (second series), hits give low values 1.02 | locus YJL095W, strain BCK1, hits give low values 0.99 | locus YJL115W, strain asf1, hits give low values 1.02 | locus YJL129C, strain trk1, hits give low values 1.06 | locus YJL154C, strain vps35, hits give low values 1.02 | locus YJL164C, strain tpk1, hits give low values 0.994 | locus YJL166W, strain qcr8, hits give low values 1.02 | locus YJL187C, strain SWE1, hits give low values 1.02 | locus YJR066W, strain TOR1, hits give low values 0.924 | locus YKL160W, strain elf1, hits give low values 1.02 | locus YKR026C, strain gcn3, hits give low values 1.02 | locus YKR091W, strain srl3, hits give low values 1.03 | locus YLL001W, strain dnm1, hits give low values 1.01 | locus YLL026W, hits give low values 1.01 | locus YLL041C, strain sdh2, hits give low values 1.02 | locus YLR027C, strain aat2, hits give low values 1.02 | locus YLR113W, strain HOG1, hits give low values 1.11 | locus YLR221C, strain rsa3, hits give low values 1.02 | locus YLR258W, strain gsy2, hits give low values 1.03 | locus YLR262C, strain YPT6 (second series), hits give low values 1.04 | locus YLR320W, strain mms22, hits give low values 1.05 | locus YLR342W, strain FKS1, hits give low values 1.04 | locus YLR357W, strain rsc2, hits give low values 0.993 | locus YLR370C, strain arc18, hits give low values 1.03 | locus YLR384C, strain iki3, hits give low values 1.03 | locus YML120C, strain ndi1, hits give low values 1.01 | locus YMR058W, strain fet3, hits give low values 1.01 | locus YMR125W, strain sto1, hits give low values 1.03 | locus YMR129W, hits give low values 1.02 | locus YMR205C, strain PFK2, hits give low values 1.06 | locus YMR231W, strain pep5, hits give low values 1.02 | locus YNL071W, strain lat1, hits give low values 1.02 | locus YNL183C, strain NPR1, hits give low values 0.961 | locus YNL209W, strain ssb2, hits give low values 1.03 | locus YNL248C, strain rpa49, hits give low values 1 | locus YNL322C, strain KRE1 (second series), hits give low values 1.03 | locus YNR049C, strain mso1, hits give low values 1.03 | locus YOR001W, strain rrp6, hits give low values 0.999 | locus YOR070C, strain gyp1, hits give low values 1.01 | locus YOR080W, strain dia2, hits give low values 1.04 | locus YOR083W, strain WHI5, hits give low values 1.01 | locus YOR106W, strain vam3, hits give low values 1.04 | locus YOR231W, strain MKK1, hits give low values 1.03 | locus YOR265W, strain rbl2, hits give low values 1.02 | locus YOR270C, strain vph1, hits give low values 1.04 | locus YOR290C, strain snf2, hits give low values 0.954 | locus YPL051W, strain arl3, hits give low values 0.994 | locus YPL078C, strain atp4, hits give low values 1.02 | locus YPL106C, strain sse1, hits give low values 1.05 | locus YPL240C, strain hsp82, hits give low values 1.03 | locus YPL256C, strain CLN2, hits give low values 1.11
